The results in this text go back to PubChem BioAssay AID1852 (Sanford-Burnham Center for Chemical Genomics, 2009).

Molecules are shown by their SMILES. Among all 2,500 compounds or so, about 1,100 (44%) were called active.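 How the source made its calls: active means inhibition above 50% at 4 µM in the single-point screen; inactive means inhibition of 50% or less.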 So high a share suggests a set chosen from earlier hits. Some of the results follow.

The experiment can be described thus: TNF-a-driven NF-kB reporter inhibitors, primary screen, selectivity assay for NOD1/NOD2 signaling inhibitor project, cell-based, HEK293T NF-kB-Luc, luminescence (AID 1852). To be noted: TNF-a induced, 14 h, at 4 µM, active compounds read high.
On to `CN(C1=C(NC(=O)c2ccc(Cl)cc2)C(=O)c2ccccc2C1=O)c1ccccc1`, for which the inhibition was 21.3% (inactive).
For `COC(=O)c1sccc1NC(=O)CSc1ccccc1NS(=O)(=O)c1ccc(Br)cc1` the value was 26.3% (inactive); for `CCn1nc(C)cc1C(=O)NC1CCCc2c1cnn2-c1ccc(C)c(C)c1` (stereo not given), 58.9% (active).
For `CS(=O)(=O)N1CCC(C(=O)Nc2cc(Cl)c(Cl)cc2Cl)CC1` the value was 30.2% (inactive).
The value for `Cc1c(CCC(=O)O)c(=O)oc2c(C)c3occ(-c4ccc(Cl)cc4)c3cc12` was 59.5% (active); that for `COc1ccc(C(C(=O)NC2CCCCC2)N(C(=O)CCl)c2ccccc2Cl)cc1` (stereo not given) was 6.2% (inactive); that for `O=C(CN1C(=O)c2ccccc2S1(=O)=O)N1CCc2ccccc21` was 70.7% (active).
In the case of `Cc1cccc2cc(/C=N/NC(=O)c3ccccc3O)c(Cl)nc12`, the inhibition is 63.3% (active).
For the compound `CC(C)NC(=O)c1sc(=S)n2c1[nH]c(=O)c1ccc(C(=O)NCCc3ccc(Cl)cc3)cc12`, the inhibition was 42.5% (inactive).
For `Cc1cccc(NC(=S)N/N=C/c2ccc([N+](=O)[O-])s2)c1` the value was 106% (active); for `CC(=O)/C=C/n1c(=S)oc2ccccc21`, 94.2% (active).
For `CN(C)/C=C/c1c([N+](=O)[O-])c2ccc(O)cc2n1-c1ccccc1`, the inhibition is 83.5% (active).
The value for `CC(=O)c1ccc(N2CCN(S(=O)(=O)c3ccc4c(c3)CC(C)N4C(=O)C3CC3)CC2)cc1` (stereo not given) was 23.2% (inactive).
For `Brc1ccc2ncnc(Nc3ccc(N4CCOCC4)cc3)c2c1` the value was 83.9% (active).
For `Cc1ccc(C2=NOC(=O)/C2=C\C=C\c2ccccc2)cc1` the value was 94.8% (active); for `O=C(/C=C/c1ccco1)Oc1cc(Br)cc(/C=N/NC(=O)c2ccccc2O)c1`, 44.6% (inactive).
For the compound `O=C(NCCc1ccccc1)c1ccc2c(c1)OCO2`, the inhibition is -77.5% (inactive).
For `Nc1ccc(C(=O)OCC(=O)N2CCc3ccccc3C2)cc1[N+](=O)[O-]` the value was 31.9% (inactive); for `COc1ccc(C(=O)Nc2nc3ccccc3s2)c(OC)c1`, 88% (active).
The value for `COc1ccc(-c2cc(C(F)(F)F)nc(S(C)(=O)=O)n2)cc1OC` was 89.3% (active).
For `Clc1ccc(-c2csc3ncnc(NCCN4CCOCC4)c23)cc1`, the inhibition was 60.1% (active).
For `Cc1ccc2c(c1)c(/C=C/c1cc[n+](C)cc1)c(C)n2C` the value was 24.2% (inactive); for `C/C(=N\Nc1nc2ccccc2[nH]1)c1ccccn1`, 101% (active).
The value for `COC(=O)N1C(=O)[C@](CC(C)C)(c2ccccc2)N1C(=O)OC` was 45.2% (inactive); that for `C[C@H]1O[C@@H](O[C@H]2[C@@H](O)C[C@H](O[C@H]3[C@@H](O)C[C@H](O[C@H]4CC[C@@]5(C)[C@H](CC[C@@H]6[C@@H]5C[C@@H](O)[C@]5(C)[C@@H](C7=CC(=O)OC7)CC[C@]65O)C4)O[C@@H]3C)O[C@@H]2C)C[C@H](O)[C@@H]1O` was 104% (active); that for `O=C(Nc1ccc(-c2nc3ncccc3o2)cc1)c1ccc([N+](=O)[O-])o1` was 27.5% (inactive).
The value for `Cc1csc2c(N3CCN(C(=O)Nc4ccc(Cl)c(Cl)c4)CC3)ncnc12` was 52.5% (active).
For the compound `O=[N+]([O-])c1cccc(/C=N\N=C2c3ccccc3-c3ccccc32)c1O`, the inhibition is 7.7% (inactive).
On to `O=C(c1ccccc1)c1ccc2nc(-c3ccc(NC(=O)c4ccccc4Br)cc3)[nH]c2c1`, for which the inhibition is 11.7% (inactive).
For `CC(=O)NC(c1ccc(C)cc1)c1cc([N+](=O)[O-])c2cccnc2c1O` (stereo not given) the value was 76.4% (active); for `Cc1sc2nc(CSc3ccccc3)nc(N3CCC(C(N)=O)CC3)c2c1C`, 53.5% (active).
Take `O=S(=O)(Nc1cccc2ncccc12)c1cccs1`: the inhibition was 98.1% (active).
The value for `CCSCCc1nnc(NC(=O)Nc2cccc(C(F)(F)F)c2)s1` was 7.5% (inactive).
For `COc1ccc(C(=O)NC(=S)N(C)C2CCCCC2)cc1Br` the value was -14.8% (inactive); for `Cc1ccc(Cl)cc1NC1=C/C(=N\S(=O)(=O)c2cccs2)c2ccccc2C1=O`, 102% (active); for `COCCN(Cc1ccccc1)C(=O)c1cc(-c2ccc(OC)c(OC)c2)nc2ccccc12`, 20% (inactive).
For the compound `O=C1ON=C(c2ccc(Cl)cc2)/C1=C/c1ccc(O)cc1`, the inhibition was 29.2% (inactive).
On to `O=C(Cc1ccc(Cl)cc1)c1c[nH]c(C(=O)NCc2cccnc2)c1`, for which the inhibition is 90.1% (active).
For `O=C(c1ccc(-c2ccccc2)cc1)N1CCN(c2ccccn2)CC1` the value was 18.3% (inactive); for `CCC1C/C(=C\c2cc(OC)c(OC)cc2OC)C(=O)/C(=C/c2cc(OC)c(OC)cc2OC)C1` (stereo not given), 36.6% (inactive).
For `CCOC(=O)C(=Cc1ccc(-n2cncn2)cc1)C(=O)OCC` the value was 27% (inactive).
The value for `COCC(C)n1c(C)cc(C(=O)COc2ccc(C)nc2[N+](=O)[O-])c1C` (stereo not given) was 41% (inactive); that for `Cc1ccc(NC(=O)C2CCN(S(=O)(=O)c3ccc4c(c3)NC(=O)C(C)S4)CC2)cc1Cl` (stereo not given) was 39.1% (inactive); that for `Cc1ccc(NS(=O)(=O)c2cc([N+](=O)[O-])ccc2NNC(=S)Nc2cc(C)ccc2C)c(C)c1` was 77.3% (active).
For `CCc1ccc(C(=O)Nc2nc3ccccc3[nH]2)cc1`, the inhibition was 103% (active).
For `COc1ccc(COC(=O)NC2CCN(S(=O)(=O)c3ccc(OC)cc3)CC2)cc1` the value was 20.6% (inactive); for `CC(NC(=O)OCc1ccccc1)C(=O)Oc1cc2oc(=O)cc(-c3ccccc3)c2cc1Cl` (stereo not given), 55.2% (active).
The value for `COc1ccccc1COc1ccc2c(C)c(CCC(=O)O)c(=O)oc2c1C` was 5.6% (inactive); that for `CCC(C)NC(=O)Cn1cnc2sc(C)c(S(=O)(=O)N3CCN(c4ccccc4OC)CC3)c2c1=O` (stereo not given) was 9.7% (inactive).
For `COC(=O)c1ccc2c(c1)C(C)(C)C(/C=C/c1ccc(O)cc1)=[N+]2C` the value was 60.8% (active); for `O=C(CN1CCCCCC1)Nc1ccc(Br)cn1`, -21.9% (inactive).
With `CCOC(=O)c1c(NC(=S)NCCc2ccccc2)sc2c1CC(C(C)C)OC2` (stereo not given), the inhibition is 82.3% (active).
The value for `O=C(O)CCC(=O)c1ccc2ccc3cccc4ccc1c2c34` was 50% (active).
As to `O=C(Sc1cccc2cccnc12)c1ccc(F)cc1`, the inhibition was 101% (active).
For the compound `CC1CCN(Cc2c(C(=O)N/N=C/c3cc(Br)ccc3O)nnn2-c2nonc2N)CC1`, the inhibition was 95.1% (active).
For `CCOC(=O)c1cccc2c1-c1ccccc1/C2=N/O` the value was 48.8% (inactive); for `O=C(Nc1ccc([N+](=O)[O-])cc1)Nc1ccc(Cl)cc1F`, 12.9% (inactive).
`C/C(=N/NC(=S)Nc1cccc(C)c1)c1cccc([N+](=O)[O-])c1`: the inhibition was 6.4% (inactive).
For `Cc1ccc(NC(=O)Nc2cccc([N+](=O)[O-])c2)cc1F` the value was -50.5% (inactive); for `COc1ccc(CNS(=O)(=O)c2ccc3c(c2)CC(C)N3C(=O)C2CC2)cc1` (stereo not given), 30% (inactive); for `CCOC(=O)C1=C(Cc2ccc(F)cc2)C(=O)c2ccccc2C1=O`, 90.8% (active).
For `Cc1noc(C)c1S(=O)(=O)N1CCCC(C(=O)NCc2ccccc2Cl)C1` (stereo not given) the value was 21.1% (inactive); for `CCc1ccccc1OCC(=O)Nc1nc(-c2cccnc2)cs1`, 15.7% (inactive); for `COc1cc(/C=C2/CCC/C(=C\c3cc(O)c(OC)c(Cl)c3)C2=O)cc(Cl)c1O`, 108% (active).
On to `CC(=O)Nc1ccc2nc(NC(=O)c3ccc([N+](=O)[O-])o3)sc2c1`, for which the inhibition is 18.3% (inactive).
For `COc1cc(S(=O)(=O)NCc2ccncc2)ccc1Br` the value was 45.8% (inactive); for `O=C(Nc1c(Cl)ccc2nsnc12)c1ccc([N+](=O)[O-])o1`, 16% (inactive).
For `CCCCCCCCCCn1ccc(=N)cc1` the value was 83.1% (active); for `Cc1cc(OCc2ccc(C(=O)Nc3ccc(C(=O)O)cc3)o2)ccc1Cl`, -32.8% (inactive).
For `CC1CCCCN1S(=O)(=O)c1ccc(C(=O)Nc2nnc(-c3ccccc3Cl)o2)cc1` (stereo not given) the value was 97.2% (active); for `CN1CCN(c2ccc(C(CC(N)=O)NC(=O)c3ccccc3)cc2[N+](=O)[O-])CC1` (stereo not given), 10.7% (inactive).
`FC(F)(F)c1cc(Sc2ccccc2)nc(-c2ccccn2)n1`: the inhibition was -4.1% (inactive).
For `O=C1S/C(=C\c2ccc(O)c([N+](=O)[O-])c2)C(=O)N1Cc1cccc([N+](=O)[O-])c1` the value was 19.6% (inactive).
For `CNC(=O)COC(=O)c1ccccc1C(=O)c1ccc(Cl)c([N+](=O)[O-])c1` the value was 81.6% (active); for `O=C(CN1CCN(CCC(=O)Nc2ccccc2F)CC1)Nc1ccc(Cl)cc1`, 2% (inactive); for `NC(=O)c1nsc(C(=O)N(c2ccccc2F)C(C(=O)NCc2ccc(F)cc2)c2ccc(O)cc2)c1N` (stereo not given), 69.7% (active).
The value for `O=[N+]([O-])c1nn(-c2ccc3c(c2)OCCO3)n(O)c1=Nc1ccccc1` was 38% (inactive); that for `O=C(N/N=C/c1ccccn1)c1cc(-c2ccc(Cl)cc2)nc2ccccc12` was 104% (active); that for `O=C1NC(=O)/C(=C/c2ccccc2OCc2ccccc2)S1` was 16.2% (inactive).
As for `COc1cccc(C(=O)Nc2nc(-c3ccccc3)c(-c3ccccc3)o2)c1`, the inhibition was 81.3% (active).
The value for `Cc1ccc(Cl)c(NC(=O)COC(=O)c2ccccc2C(=O)c2ccc(Cl)c([N+](=O)[O-])c2)c1Cl` was 84.2% (active); that for `CC(C)(C)C(=O)/C(=C/c1ccc(Cl)cc1)n1cncn1` was 73.3% (active).
Turning to `O=C(Nc1ccc(Cl)cc1)OCc1cncs1`, the inhibition is -60.4% (inactive).
The value for `O=C1C=C(Nc2ccccc2O)c2ccccc2C1=O` was 38.6% (inactive); that for `COc1cccc(NC(=O)CN(C)CC(=O)Nc2ccc(C)c([N+](=O)[O-])c2)c1` was 42.8% (inactive).
The value for `Cc1nn(C(C)(C)C)c(C)c1/C=N/OC(=O)Nc1ccc(Cl)c(Cl)c1` was 94% (active).
For the compound `CN(c1ccccc1)S(=O)(=O)c1ccc(C(=O)Nc2nnc(-c3ccc(F)cc3)o2)cc1`, the inhibition is 95% (active).
The value for `CCOc1ccc(C(=O)NC2CCN(C(=O)Nc3ccccc3OC)CC2)cc1` was 14.2% (inactive); that for `O=C(COc1ccc2c(-c3ccccc3)cc(=O)oc2c1)Nc1cccnc1` was 34.1% (inactive).
The value for `CCOC(=O)c1c(N2C(=O)Nc3cc(Cl)c(Cl)cc3N2O)sc2c1CCCCC2` was 75.5% (active).

The term inhibition denotes the drop in the measured response relative to a control, in per cent.
